First the molecules themselves.
B1: ACACTTCA (ssRNA)
RNA 1: GAGUUCUACAGUCCGACGAUCCCAACACACUUCACACCUGGAAUUCUCGGGUGCCAA
RNA 2: UGGAGUGUGACAAUGGUGUUUG
DNA 1: GATCGTCGGACTGTAGAACTC
DNA 2: TTGGCACCCGAGAATTCCA
modifications: constant regions annealed to DNA blockers; guide miR-122 5' phosphate
B2: ATACCTCA (ssRNA)
RNA 1: B1 RNA 1 with C28U, U31C
RNA 2: UGGAGUGUGACAAUGGUGUUUG
DNA 1: GATCGTCGGACTGTAGAACTC
DNA 2: TTGGCACCCGAGAATTCCA
modifications: constant regions annealed to DNA blockers; guide miR-122 5' phosphate
B3: GCACTCCG (ssRNA)
RNA 1: B1 RNA 1 with A27G, U32C, A34G
RNA 2: UGGAGUGUGACAAUGGUGUUUG
DNA 1: GATCGTCGGACTGTAGAACTC
DNA 2: TTGGCACCCGAGAATTCCA
modifications: constant regions annealed to DNA blockers; guide miR-122 5' phosphate
B4: ATGTCCCA (ssRNA)
RNA 1: B1 RNA 1 with C28U, A29G, C30U, U31C, U32C
RNA 2: UGGAGUGUGACAAUGGUGUUUG
DNA 1: GATCGTCGGACTGTAGAACTC
DNA 2: TTGGCACCCGAGAATTCCA
modifications: constant regions annealed to DNA blockers; guide miR-122 5' phosphate
B5: ACACCCTA (ssRNA)
RNA 1: B1 RNA 1 with U31C, U32C, C33U
RNA 2: UGGAGUGUGACAAUGGUGUUUG
DNA 1: GATCGTCGGACTGTAGAACTC
DNA 2: TTGGCACCCGAGAATTCCA
modifications: constant regions annealed to DNA blockers; guide miR-122 5' phosphate
B6: ACGCCTCA (ssRNA)
RNA 1: B1 RNA 1 with A29G, U31C
RNA 2: UGGAGUGUGACAAUGGUGUUUG
DNA 1: GATCGTCGGACTGTAGAACTC
DNA 2: TTGGCACCCGAGAATTCCA
modifications: constant regions annealed to DNA blockers; guide miR-122 5' phosphate
B7: GTGCTCCA (ssRNA)
RNA 1: B1 RNA 1 with A27G, C28U, A29G, U32C
RNA 2: UGGAGUGUGACAAUGGUGUUUG
DNA 1: GATCGTCGGACTGTAGAACTC
DNA 2: TTGGCACCCGAGAATTCCA
modifications: constant regions annealed to DNA blockers; guide miR-122 5' phosphate
B8: GCACCTCA (ssRNA)
RNA 1: B1 RNA 1 with A27G, U31C
RNA 2: UGGAGUGUGACAAUGGUGUUUG
DNA 1: GATCGTCGGACTGTAGAACTC
DNA 2: TTGGCACCCGAGAATTCCA
modifications: constant regions annealed to DNA blockers; guide miR-122 5' phosphate
B9: ATGCTCCG (ssRNA)
RNA 1: B1 RNA 1 with C28U, A29G, U32C, A34G
RNA 2: UGGAGUGUGACAAUGGUGUUUG
DNA 1: GATCGTCGGACTGTAGAACTC
DNA 2: TTGGCACCCGAGAATTCCA
modifications: constant regions annealed to DNA blockers; guide miR-122 5' phosphate

Substitutions are numbered along the chain they refer to.

Data on nine molecules can be found in article PMC12529666, “Dysregulation of AGO2-miRNA dynamics underlies the AGO2-associated Lessel–Kreienkamp syndrome”.

Sequence of AGO2 T357M (Q9UKV8 whole entry T357M/S387D/S824A/S828D/S831D/S834A): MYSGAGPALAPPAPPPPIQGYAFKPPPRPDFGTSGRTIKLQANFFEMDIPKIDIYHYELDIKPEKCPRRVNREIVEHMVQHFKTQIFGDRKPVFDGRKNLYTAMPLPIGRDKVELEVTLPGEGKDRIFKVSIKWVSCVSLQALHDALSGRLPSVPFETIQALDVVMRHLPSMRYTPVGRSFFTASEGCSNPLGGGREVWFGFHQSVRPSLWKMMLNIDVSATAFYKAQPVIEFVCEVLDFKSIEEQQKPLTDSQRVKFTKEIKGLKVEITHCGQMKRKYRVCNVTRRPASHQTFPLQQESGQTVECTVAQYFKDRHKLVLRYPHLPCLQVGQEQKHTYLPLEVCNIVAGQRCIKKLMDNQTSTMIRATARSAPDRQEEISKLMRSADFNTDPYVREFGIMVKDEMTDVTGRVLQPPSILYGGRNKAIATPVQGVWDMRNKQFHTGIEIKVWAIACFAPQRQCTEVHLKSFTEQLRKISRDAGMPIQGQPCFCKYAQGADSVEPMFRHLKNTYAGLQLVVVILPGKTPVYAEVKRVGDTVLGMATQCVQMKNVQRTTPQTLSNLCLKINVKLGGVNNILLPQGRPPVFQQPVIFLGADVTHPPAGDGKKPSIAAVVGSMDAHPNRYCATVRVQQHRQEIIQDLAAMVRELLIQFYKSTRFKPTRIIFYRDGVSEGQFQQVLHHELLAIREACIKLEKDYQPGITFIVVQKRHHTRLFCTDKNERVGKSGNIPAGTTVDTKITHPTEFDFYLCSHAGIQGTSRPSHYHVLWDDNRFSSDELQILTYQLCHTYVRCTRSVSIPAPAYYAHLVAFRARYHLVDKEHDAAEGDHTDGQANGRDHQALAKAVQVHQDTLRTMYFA
Sequence of AGO2 F182del (Q9UKV8 other isoform, or with tags, fused parts or gaps S387D;S824A;S828D;S831D;S834A;del182-182): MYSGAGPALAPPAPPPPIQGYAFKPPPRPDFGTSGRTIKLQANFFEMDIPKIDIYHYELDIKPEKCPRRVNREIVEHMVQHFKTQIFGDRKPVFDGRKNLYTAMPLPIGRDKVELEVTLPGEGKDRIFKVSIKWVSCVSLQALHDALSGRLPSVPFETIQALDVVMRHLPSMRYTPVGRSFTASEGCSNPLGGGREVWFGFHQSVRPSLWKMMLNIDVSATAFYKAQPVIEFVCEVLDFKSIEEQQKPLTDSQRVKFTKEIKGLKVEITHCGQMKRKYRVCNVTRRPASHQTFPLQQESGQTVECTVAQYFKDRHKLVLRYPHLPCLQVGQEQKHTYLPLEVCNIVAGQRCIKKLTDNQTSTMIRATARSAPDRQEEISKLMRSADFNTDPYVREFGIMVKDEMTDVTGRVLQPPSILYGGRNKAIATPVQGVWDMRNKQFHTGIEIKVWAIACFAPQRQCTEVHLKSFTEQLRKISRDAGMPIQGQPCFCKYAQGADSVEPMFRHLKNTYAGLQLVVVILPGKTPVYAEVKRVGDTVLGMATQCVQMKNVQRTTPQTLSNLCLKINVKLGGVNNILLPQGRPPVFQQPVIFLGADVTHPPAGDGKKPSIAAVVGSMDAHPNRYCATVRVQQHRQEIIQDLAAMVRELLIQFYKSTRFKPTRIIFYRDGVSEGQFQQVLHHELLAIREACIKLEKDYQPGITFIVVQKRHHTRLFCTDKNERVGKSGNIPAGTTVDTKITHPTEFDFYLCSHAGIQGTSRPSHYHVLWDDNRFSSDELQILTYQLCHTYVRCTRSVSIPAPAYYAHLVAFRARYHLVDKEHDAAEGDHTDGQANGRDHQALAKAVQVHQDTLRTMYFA
Sequence of AGO2 A367P (Q9UKV8 whole entry A367P/S387D/S824A/S828D/S831D/S834A): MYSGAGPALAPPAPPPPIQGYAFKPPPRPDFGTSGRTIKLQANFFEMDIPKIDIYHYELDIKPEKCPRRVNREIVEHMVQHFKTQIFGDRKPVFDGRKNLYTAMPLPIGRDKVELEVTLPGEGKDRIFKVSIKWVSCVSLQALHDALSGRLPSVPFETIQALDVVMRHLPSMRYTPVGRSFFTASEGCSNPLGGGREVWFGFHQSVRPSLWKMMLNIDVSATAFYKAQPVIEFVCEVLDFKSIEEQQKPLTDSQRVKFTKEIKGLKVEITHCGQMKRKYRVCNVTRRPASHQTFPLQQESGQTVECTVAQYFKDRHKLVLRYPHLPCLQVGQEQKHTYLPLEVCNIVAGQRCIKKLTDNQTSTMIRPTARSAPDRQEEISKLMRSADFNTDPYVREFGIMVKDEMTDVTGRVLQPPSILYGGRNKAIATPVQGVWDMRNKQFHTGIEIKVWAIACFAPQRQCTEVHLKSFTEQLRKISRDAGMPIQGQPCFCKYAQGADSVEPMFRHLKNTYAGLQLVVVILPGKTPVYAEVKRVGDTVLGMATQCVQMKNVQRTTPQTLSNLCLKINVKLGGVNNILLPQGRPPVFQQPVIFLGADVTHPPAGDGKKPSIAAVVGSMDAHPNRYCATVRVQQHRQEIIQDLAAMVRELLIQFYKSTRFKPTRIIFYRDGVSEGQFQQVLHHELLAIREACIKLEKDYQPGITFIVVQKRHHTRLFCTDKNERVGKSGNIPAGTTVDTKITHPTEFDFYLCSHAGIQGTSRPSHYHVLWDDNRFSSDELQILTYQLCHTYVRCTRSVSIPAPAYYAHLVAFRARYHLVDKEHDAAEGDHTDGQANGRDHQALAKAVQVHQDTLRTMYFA
Sequence of AGO2 L192P (Q9UKV8 whole entry L192P/S387D/S824A/S828D/S831D/S834A): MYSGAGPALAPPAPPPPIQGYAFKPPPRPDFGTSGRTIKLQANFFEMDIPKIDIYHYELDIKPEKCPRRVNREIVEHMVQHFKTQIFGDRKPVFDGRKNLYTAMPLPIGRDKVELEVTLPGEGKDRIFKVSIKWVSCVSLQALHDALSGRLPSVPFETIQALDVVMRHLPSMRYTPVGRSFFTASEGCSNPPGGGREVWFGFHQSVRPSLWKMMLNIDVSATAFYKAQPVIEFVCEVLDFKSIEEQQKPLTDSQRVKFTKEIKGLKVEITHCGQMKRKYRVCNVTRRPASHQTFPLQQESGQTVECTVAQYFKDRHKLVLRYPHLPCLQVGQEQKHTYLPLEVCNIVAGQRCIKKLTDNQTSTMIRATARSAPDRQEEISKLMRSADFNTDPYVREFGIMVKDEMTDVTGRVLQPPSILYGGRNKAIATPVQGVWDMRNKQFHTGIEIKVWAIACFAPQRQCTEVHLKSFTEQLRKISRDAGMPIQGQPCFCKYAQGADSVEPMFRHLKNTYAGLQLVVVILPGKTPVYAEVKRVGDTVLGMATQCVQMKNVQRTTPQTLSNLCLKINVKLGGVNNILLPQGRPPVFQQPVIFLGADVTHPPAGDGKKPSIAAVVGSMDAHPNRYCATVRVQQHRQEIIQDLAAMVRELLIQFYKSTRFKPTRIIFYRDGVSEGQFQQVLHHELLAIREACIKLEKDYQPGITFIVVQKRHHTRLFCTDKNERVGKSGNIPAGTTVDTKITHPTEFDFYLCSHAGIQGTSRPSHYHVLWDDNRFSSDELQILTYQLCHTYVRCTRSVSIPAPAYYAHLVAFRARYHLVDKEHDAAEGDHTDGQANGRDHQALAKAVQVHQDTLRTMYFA
Sequence of AGO2 WT (phosphosite mutant background) (Q9UKV8 whole entry S387D/S824A/S828D/S831D/S834A): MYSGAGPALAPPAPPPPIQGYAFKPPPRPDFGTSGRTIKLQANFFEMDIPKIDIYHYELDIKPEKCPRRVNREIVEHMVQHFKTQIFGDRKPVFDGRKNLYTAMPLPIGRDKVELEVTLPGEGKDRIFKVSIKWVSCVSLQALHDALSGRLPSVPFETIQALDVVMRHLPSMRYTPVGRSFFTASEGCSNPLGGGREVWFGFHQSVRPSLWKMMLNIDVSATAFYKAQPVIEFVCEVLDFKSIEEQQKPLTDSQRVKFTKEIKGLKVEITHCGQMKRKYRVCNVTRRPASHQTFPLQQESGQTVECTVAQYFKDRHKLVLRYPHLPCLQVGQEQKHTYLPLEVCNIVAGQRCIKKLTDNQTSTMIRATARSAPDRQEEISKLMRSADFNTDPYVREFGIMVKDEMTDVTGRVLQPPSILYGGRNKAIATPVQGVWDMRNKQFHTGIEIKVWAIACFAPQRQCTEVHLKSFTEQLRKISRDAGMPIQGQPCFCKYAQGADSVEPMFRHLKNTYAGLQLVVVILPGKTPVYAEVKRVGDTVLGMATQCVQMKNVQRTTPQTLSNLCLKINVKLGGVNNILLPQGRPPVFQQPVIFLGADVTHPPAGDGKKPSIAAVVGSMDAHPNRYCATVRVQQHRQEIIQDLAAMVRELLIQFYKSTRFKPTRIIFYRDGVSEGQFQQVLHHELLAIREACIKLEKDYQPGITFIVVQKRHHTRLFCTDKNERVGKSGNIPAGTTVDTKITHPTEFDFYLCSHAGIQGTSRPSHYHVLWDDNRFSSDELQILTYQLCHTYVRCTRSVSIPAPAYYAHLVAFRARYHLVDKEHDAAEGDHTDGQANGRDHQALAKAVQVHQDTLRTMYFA

One experiment concerns the target AGO2 WT (phosphosite mutant background) (Homo sapiens, UniProt Q9UKV8 1-859, S387D;S824A;S828D;S831D;S834A). Put plainly: RNA Bind-n-Seq (nitrocellulose filter binding and sequencing); miR-122 guide loaded in AGO2; 60 min incubation; 30 mM Tris pH 8.0, 100 mM potassium acetate, 2 mM magnesium acetate, 0.5 mM TCEP, 0.005% NP-40, 0.01 mg/ml yeast tRNA; 3 nM AGO2-miR-122, 100 nM RNA library; 60; high values mean tight binding. The following applies: protein: recombinant; tags: His6 (N-terminal, pFastBac HTA). The method, boiled down:
(§1)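 His-tagged AGO2 was expressed in Sf9 insect cells by baculovirus, loaded with a synthetic guide RNA, and purified by Ni-NTA and a biotinylated capture oligo. Bound RNA was extracted, reverse-transcribed, barcode-amplified and Illumina-sequenced. Fold enrichment is each sequence's read fraction divided by its input-library read fraction.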
Take B1: the binding signal is 0.24 fold enrichment over input.
Still for that read-out and setting: next, B2: 0.138 fold enrichment over input; B3: 85.3 fold enrichment over input.
The same measure, in the same setting: the result for B4 reads 0.155 fold enrichment over input.
As to B5, the binding signal was 0.142 fold enrichment over input.
The same measure, in the same setting: the result for B6 reads 0.15 fold enrichment over input.
Still for that read-out and setting: the result for B7 reads 0.17 fold enrichment over input; that for B8, 0.17 fold enrichment over input.
The same measure, in the same setting: next, B9: 0.186 fold enrichment over input.

The target of a further experiment is AGO2 L192P (Homo sapiens, UniProt Q9UKV8 1-859, L192P;S387D;S824A;S828D;S831D;S834A). Described as above. Particulars: protein: recombinant; tags: His6 (N-terminal, pFastBac HTA). The method, boiled down:
as §1
With B1, the binding signal was 0.941 fold enrichment over input.
Still for that read-out and setting: next, B2: 0.642 fold enrichment over input; B3: 60.8 fold enrichment over input.
As for B4, the binding signal is 0.54 fold enrichment over input.
On the same count and under the same terms, the result for B5 reads 0.6 fold enrichment over input.
In the case of B6, the binding signal is 0.597 fold enrichment over input.
Still for that read-out and setting: next, B7: 0.594 fold enrichment over input.
The same measure, in the same setting: next, B8: 0.761 fold enrichment over input; B9: 1.56 fold enrichment over input.

A further experiment has as its target AGO2 A367P (Homo sapiens, UniProt Q9UKV8 1-859, A367P;S387D;S824A;S828D;S831D;S834A). Described as above. Particulars: protein: recombinant; tags: His6 (N-terminal, pFastBac HTA). The method, boiled down:
as §1
With B1, the binding signal is 0.66 fold enrichment over input.
Same read-out and setting: the result for B2 reads 0.406 fold enrichment over input; that for B3, 86.8 fold enrichment over input; that for B4, 0.303 fold enrichment over input.
Regarding B5, the binding signal is 0.25 fold enrichment over input.
As for B6, the binding signal is 0.316 fold enrichment over input.
Same read-out and setting: the result for B7 reads 0.522 fold enrichment over input; that for B8, 0.505 fold enrichment over input.
Same read-out and setting: the result for B9 reads 1.45 fold enrichment over input.

Another experiment has as its target AGO2 T357M (Homo sapiens, UniProt Q9UKV8 1-859, T357M;S387D;S824A;S828D;S831D;S834A). The experiment is described as above. Particulars: protein: recombinant; tags: His6 (N-terminal, pFastBac HTA). The method, boiled down:
as §1
Consider B1, for which the binding signal is 0.675 fold enrichment over input.
On the same count and under the same terms, next, B2: 0.575 fold enrichment over input; B3: 35.6 fold enrichment over input; B4: 0.599 fold enrichment over input.
On the same count and under the same terms, the result for B5 reads 0.636 fold enrichment over input; that for B6, 0.623 fold enrichment over input.
Same read-out and setting: the result for B7 reads 0.649 fold enrichment over input; that for B8, 0.643 fold enrichment over input; that for B9, 0.527 fold enrichment over input.

For another experiment, the target named is AGO2 F182del (Homo sapiens, UniProt Q9UKV8 1-859, S387D;S824A;S828D;S831D;S834A;del182-182). The description is as above. Particulars: protein: recombinant; tags: His6 (N-terminal, pFastBac HTA). The method, boiled down:
as §1
Turning to B1, the binding signal is 2.79 fold enrichment over input.
Still for that read-out and setting: next, B2: 1.82 fold enrichment over input; B3: 69.5 fold enrichment over input.
Still for that read-out and setting: the result for B4 reads 0.697 fold enrichment over input; that for B5, 0.799 fold enrichment over input; that for B6, 0.822 fold enrichment over input.
For B7, the binding signal was 0.604 fold enrichment over input.
With B8, the binding signal was 2.01 fold enrichment over input.
Still for that read-out and setting: next, B9: 1.55 fold enrichment over input.
